Assay results published in PubChem BioAssay.
For some assays here: Entries with a potency or affinity are not part of this list. Activity calls are given as the source filed them. Unless noted, no rule for the calls is given here.

Legend:
[1] = antimalarial activity against Dd2 strain (AID 2302;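 active = growth inhibition above 50% at the single 2 µM test dose, taken to imply half-maximal potency below 2 µM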;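 also: 0% = DMSO untreated growth and 100% = chloroquine plus artemisinin killed control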); conditions: P. falciparum Dd2 in RBCs, LDH growth readout, 72 h; at 2 µM; hits give high values
[2] = human hepatoma cell viability loss – ATP luminescence, cytotoxicity control for P. falciparum antimalarial project, primary screen (AID 2303;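 active = inhibition above 50%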;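 also: 0% = DMSO wells and 100% = digitonin-killed cells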); conditions: HepG2 viability, 24-48 h, at 10 µM, hits give high values
[3] = biological target: L-lactate dehydrogenase (Plasmodium falciparum (isolate CDC / Honduras)) (UniProt Q27743); assay: PfLDH activity inhibition – cell lysate, 3D7 strain, counter-screen for P. falciparum growth inhibition project (AID 2304);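 also: 0% = vehicle and 100% = reference inhibitor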; conditions: P. falciparum 3D7 crude extract, LDH APAD/NBT absorbance; at 2 µM; hits give high values
[4] = inhibition of 3D7 malaria parasite growth – strain 3D7 (AID 2306);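 also: 0% = DMSO wells and 100% = chloroquine plus artemisinin control wells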; conditions: P. falciparum 3D7 erythrocytic growth, LDH absorbance, 72 h; at 2 µM; hits give high values
[5] = biological target: Calcium-dependent protein kinase 1 (Plasmodium falciparum (isolate 3D7)) (UniProt P62344); assay: PfCDPK1 kinase inhibitors, biochemical, TCAMS library (AID 1159585; cut-off not given, nearly all actives have IC50 up to about 0.98 µM;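 also: inhibitors leave more ATP so luminescence rises with inhibition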); conditions: recombinant PfCDPK1, Kinase-Glo ATP depletion luminescence
[6] = biological target: Plasmodium falciparum protein kinase 6 (PK6, PF3D7_1337100) (UniProt Q8IDW1); assay: PfPK6 kinase inhibitors, biochemical, TCAMS library (AID 1159586); conditions: recombinant PfPK6, Kinase-Glo ATP depletion luminescence
[7] = biological target: Protein kinase 7 (PK7), Plasmodium falciparum 3D7 (PF3D7_0213400) (UniProt Q7YTF7); assay: inhibition of Plasmodium PK7 catalytic activity – biochemical, TCAMS antimalarial set, Kinase-Glo luminescence (AID 1159587); conditions: recombinant PfPK7, Kinase-Glo ATP depletion luminescence
[8] = biological target: Calcium-dependent protein kinase 4 (Plasmodium falciparum (isolate 3D7)) (UniProt Q8IBS5); assay: PfCDPK4 kinase inhibitors, biochemical, TCAMS library (AID 1159588; cut-off not given, nearly all actives have IC50 up to about 0.91 µM); conditions: recombinant PfCDPK4, Kinase-Glo ATP depletion luminescence
Sequence of Calcium-dependent protein kinase 4 (Plasmodium falciparum (isolate 3D7)) (Q8IBS5 whole entry, looked up): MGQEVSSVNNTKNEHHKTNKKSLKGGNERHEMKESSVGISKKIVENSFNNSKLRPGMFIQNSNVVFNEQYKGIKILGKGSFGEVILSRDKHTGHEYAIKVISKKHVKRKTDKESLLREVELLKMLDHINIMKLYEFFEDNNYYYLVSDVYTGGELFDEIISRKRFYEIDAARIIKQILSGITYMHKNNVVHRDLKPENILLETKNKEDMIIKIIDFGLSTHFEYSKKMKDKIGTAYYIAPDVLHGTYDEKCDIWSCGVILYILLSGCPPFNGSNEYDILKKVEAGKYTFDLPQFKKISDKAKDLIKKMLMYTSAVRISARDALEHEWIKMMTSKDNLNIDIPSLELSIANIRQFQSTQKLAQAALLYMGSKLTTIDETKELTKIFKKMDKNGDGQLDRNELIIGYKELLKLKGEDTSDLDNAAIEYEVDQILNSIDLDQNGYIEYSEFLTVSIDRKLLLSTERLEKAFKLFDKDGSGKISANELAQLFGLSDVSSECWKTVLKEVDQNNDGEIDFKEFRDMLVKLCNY

Sequence of Plasmodium falciparum protein kinase 6 (PK6, PF3D7_1337100) (Q8IDW1 1-305): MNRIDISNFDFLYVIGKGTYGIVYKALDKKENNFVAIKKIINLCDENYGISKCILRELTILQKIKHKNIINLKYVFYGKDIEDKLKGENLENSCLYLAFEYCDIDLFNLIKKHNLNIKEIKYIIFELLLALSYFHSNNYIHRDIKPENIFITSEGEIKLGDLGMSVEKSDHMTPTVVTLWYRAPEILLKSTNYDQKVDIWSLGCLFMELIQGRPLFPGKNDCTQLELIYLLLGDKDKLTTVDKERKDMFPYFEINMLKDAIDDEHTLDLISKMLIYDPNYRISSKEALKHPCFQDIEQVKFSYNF
Sequence of Calcium-dependent protein kinase 1 (Plasmodium falciparum (isolate 3D7)) (P62344 whole entry, looked up): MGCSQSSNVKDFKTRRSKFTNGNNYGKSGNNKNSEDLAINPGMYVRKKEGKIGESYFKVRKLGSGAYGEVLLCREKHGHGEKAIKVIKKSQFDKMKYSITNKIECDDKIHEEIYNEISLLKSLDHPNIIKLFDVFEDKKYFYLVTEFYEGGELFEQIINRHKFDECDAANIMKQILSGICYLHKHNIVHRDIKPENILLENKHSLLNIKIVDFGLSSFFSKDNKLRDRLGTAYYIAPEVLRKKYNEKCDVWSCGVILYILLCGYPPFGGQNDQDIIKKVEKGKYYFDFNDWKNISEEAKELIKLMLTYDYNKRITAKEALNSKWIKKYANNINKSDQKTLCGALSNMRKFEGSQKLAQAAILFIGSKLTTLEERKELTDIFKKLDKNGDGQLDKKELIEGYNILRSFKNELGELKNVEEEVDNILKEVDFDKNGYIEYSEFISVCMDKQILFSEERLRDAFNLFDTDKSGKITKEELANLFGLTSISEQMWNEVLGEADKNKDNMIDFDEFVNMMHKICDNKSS
Sequence of Protein kinase 7 (PK7), Plasmodium falciparum 3D7 (PF3D7_0213400) (Q7YTF7 1-343): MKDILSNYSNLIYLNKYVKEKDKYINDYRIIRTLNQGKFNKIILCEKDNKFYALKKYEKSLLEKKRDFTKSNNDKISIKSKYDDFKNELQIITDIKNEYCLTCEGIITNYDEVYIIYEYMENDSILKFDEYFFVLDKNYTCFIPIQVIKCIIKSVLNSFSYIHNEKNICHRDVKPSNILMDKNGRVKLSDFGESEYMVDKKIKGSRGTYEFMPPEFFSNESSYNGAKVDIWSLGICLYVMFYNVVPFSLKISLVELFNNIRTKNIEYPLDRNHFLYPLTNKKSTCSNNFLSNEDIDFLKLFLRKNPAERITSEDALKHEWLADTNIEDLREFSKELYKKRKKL
Sequence of L-lactate dehydrogenase (Plasmodium falciparum (isolate CDC / Honduras)) (Q27743 whole entry, looked up): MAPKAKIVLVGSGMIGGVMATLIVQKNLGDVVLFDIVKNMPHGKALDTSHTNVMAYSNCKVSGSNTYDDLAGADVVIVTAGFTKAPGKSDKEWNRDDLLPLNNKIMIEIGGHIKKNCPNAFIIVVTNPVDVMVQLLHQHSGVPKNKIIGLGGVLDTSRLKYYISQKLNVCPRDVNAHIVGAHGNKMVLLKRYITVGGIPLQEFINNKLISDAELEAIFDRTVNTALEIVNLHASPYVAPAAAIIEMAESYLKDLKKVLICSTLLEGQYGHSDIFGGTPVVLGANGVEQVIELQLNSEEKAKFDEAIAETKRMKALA

Compound | growth inhibition [1] | inhibition [2] | inhibition [3] | growth inhibition [4] | outcome [5] | outcome [6] | outcome [7] | outcome [8]
COc1ccc(-c2cc(-c3nc4ccc(C(=O)N5CCOCC5)cc4[nH]3)c(=O)n(C)c2)cc1OC | 95% (active) | 6% (inactive) | 4% (inactive) | 93% (active) | inactive | inactive | inactive | inactive
N#Cc1cccc(NC(=O)NC2CCN(CCCCCNC(=O)/C=C/c3ccc(Cl)c(Cl)c3)CC2)c1 | 7% (inactive) | 31% (inactive) | 0% (inactive) | 100% (active) | inactive | inactive | inactive | inactive
O=C(CCC1CCCCC1=O)c1ccccc1 (stereo unspecified) | 3% (inactive) | 0% (inactive) | -4% (inactive) | 91% (active) | inactive | inactive | inactive | inactive
Cn1c(N)c(C(=O)CSc2nnc(-c3cccs3)n2Cc2ccccc2)c(=O)n(C)c1=O | 68% (active) | -13% (inactive) | -3% (inactive) | 85% (active) | inactive | inactive | inactive | inactive
CCOc1ccc(-c2nc(NC(=O)CS(=O)(=O)c3ccccc3)sc2C)cc1 | 59% (active) | 6% (inactive) | 2% (inactive) | 100% (active) | inactive | inactive | inactive | inactive
CCOc1cc2ncnc(Nc3ccc(OCc4ccccc4Br)c(OC)c3)c2cc1OCC | 82% (active) | 1% (inactive) | 1% (inactive) | 100% (active) | inactive | inactive | inactive | inactive
Cc1ccc(CNC(=O)c2cc3c(=O)n4cccc(C)c4nc3n(CCN3CCOCC3)c2=N)cc1 | 21% (inactive) | 31% (inactive) | -6% (inactive) | 97% (active) | inactive | inactive | inactive | inactive
COc1cc2c(cc1C(F)(F)F)N(C(=O)Nc1cc(F)c(F)c(-c3cccnc3)c1)CC2 | 15% (inactive) | 20% (inactive) | 3% (inactive) | 90% (active) | inactive | inactive | inactive | inactive
Cn1cc(CCNc2ccnc(N3CCC(c4ncc[nH]4)CC3)n2)c2ccccc21 | 5% (inactive) | 12% (inactive) | 3% (inactive) | 92% (active) | inactive | inactive | inactive | inactive
Cc1cnc(Nc2cccnc2)nc1Nc1ccccc1C(=O)NC(C)C | 26% (inactive) | 9% (inactive) | 0% (inactive) | 85% (active) | inactive | inactive | inactive | inactive
CCCCNCC(O)COc1ccccc1-c1ccc(N/N=C/c2cccc3ccccc23)nn1 (stereo unspecified) | 8% (inactive) | 38% (inactive) | -4% (inactive) | 99% (active) | inactive | inactive | inactive | inactive
c1csc(-c2ccc3c(c2)CC(NCc2c[nH]c4cnccc24)C3)c1 (stereo unspecified) | 34% (inactive) | 9% (inactive) | -1% (inactive) | 100% (active) | inactive | inactive | inactive | inactive
Cc1[nH]c2ccccc2c1CC1CCN(CC2CCN(C(=O)/C=C/c3ccc(Cl)c(Cl)c3)CC2)CC1 | 14% (inactive) | 34% (inactive) | -3% (inactive) | 92% (active) | inactive | inactive | inactive | inactive
COc1ccc2nccc(N3CCC(CCNCc4ccc5c(n4)NC(=O)CS5)CC3)c2c1 | 86% (active) | 55% (active) | -1% (inactive) | 101% (active) | inactive | inactive | inactive | inactive
Nc1nc(N)c2c3c(cnc2n1)CCCC3 | -4% (inactive) | 61% (active) | -4% (inactive) | 95% (active) | inactive | inactive | inactive | inactive
CC(C)Oc1ccc(N2CCN(CCCCNC(=O)c3ccc(NC(=O)c4ccc(Cl)cc4)cc3)CC2)c(OC(C)C)c1 | 85% (active) | 31% (inactive) | 1% (inactive) | 102% (active) | inactive | inactive | inactive | inactive
O=C(Nc1cccc(N2CCC(NCc3cnn(-c4cccc(F)c4)c3)CC2)c1)c1ccncc1 | 40% (inactive) | 50% (active) | 4% (inactive) | 84% (active) | inactive | inactive | inactive | inactive
COc1ccc2nc(N3CCNCC3)nc(NCCCc3ccccc3)c2c1 | 43% (inactive) | 31% (inactive) | -3% (inactive) | 100% (active) | inactive | inactive | inactive | inactive
CN1CCN(c2cc(-c3cccc(C(F)(F)F)c3)nc(-c3ccncc3)n2)CC1 | 98% (active) | 38% (inactive) | 1% (inactive) | 102% (active) | inactive | inactive | inactive | inactive

Compound | growth inhibition [1] | inhibition [2] | inhibition [3] | growth inhibition [4] | outcome [5] | outcome [6] | outcome [7] | outcome [8]
O=S(=O)(c1ccc(OC(F)(F)F)cc1)C1C[C@H]2CC[C@@H](C1)N2S(=O)(=O)c1ccc(Cl)c(C(F)(F)F)c1 (stereo partly specified) | 95% (active) | 1% (inactive) | -5% (inactive) | 100% (active) | inactive | inactive | inactive | inactive
Cc1cccc2[nH]c(-c3cccc(-c4ccc(NC(=O)C(C)(C)c5ccccn5)cc4)c3)nc12 | 4% (inactive) | -3% (inactive) | -1% (inactive) | 97% (active) | inactive | inactive | inactive | inactive
O=C(C=Cc1ccc(-c2nc3ccccc3[nH]2)cc1)NC1CCN(Cc2ccccc2)CC1 | 88% (active) | 15% (inactive) | 3% (inactive) | 99% (active) | inactive | inactive | inactive | inactive
COc1ccccc1C1CCN(C2CCC(NC(=O)/C=C/c3ccc(C(F)(F)F)cc3)CC2)CC1 (stereo unspecified) | 7% (inactive) | 57% (active) | 4% (inactive) | 88% (active) | inactive | inactive | inactive | inactive
O=S(=O)(NCCN1CCCC1)c1ccc(-c2ccc(CNC3Cc4ccccc4C3)cc2)cc1 | 91% (active) | 61% (active) | 5% (inactive) | 99% (active) | inactive | inactive | inactive | inactive
O=C(C=Cc1ccc(Cl)c(Cl)c1)NCCCCCN1CCC(CCNC(=O)c2ccc3c(c2)OCO3)CC1 | 2% (inactive) | 35% (inactive) | -3% (inactive) | 99% (active) | inactive | inactive | inactive | inactive
CC(C)CN1CCCN(Cc2cccc(NC(=O)c3ccc(Cl)c(Cl)c3)c2)CC1 | 9% (inactive) | 10% (inactive) | 0% (inactive) | 91% (active) | inactive | inactive | inactive | inactive
CC(C)CCNc1nc(NCCCc2ccccc2)c2cc(O)ccc2n1 | 95% (active) | 14% (inactive) | -1% (inactive) | 101% (active) | inactive | inactive | inactive | inactive
CC(C)c1cccc(C(NC(=O)[C@H]2Cc3ccccc3CN2C(=O)c2cccc(N3CCOCC3)c2)C2CCCC2)c1 (stereo partly specified) | 96% (active) | 3% (inactive) | 1% (inactive) | 94% (active) | inactive | inactive | inactive | inactive
Cc1ccc(C2=NNC3(S2)C(=O)N(C)c2ccccc23)cc1 (stereo unspecified) | 12% (inactive) | 36% (inactive) | 5% (inactive) | 82% (active) | inactive | inactive | inactive | inactive
Cc1ccc(NC(=O)c2ccc(CN3CCCN(CCC(C)C)CC3)cc2)cc1C | 17% (inactive) | 25% (inactive) | 3% (inactive) | 92% (active) | inactive | inactive | inactive | inactive
Cc1cn(CC(=O)Nc2cccc(-c3cccc(-c4nc5c(C)cccc5[nH]4)c3)c2)c(=O)[nH]c1=O | 100% (active) | 2% (inactive) | 5% (inactive) | 100% (active) | inactive | inactive | inactive | inactive
Cc1cccc(CNc2nc(C)cc(N[C@@H](CC(C)C)C(=O)NCCOc3ccccc3)n2)c1 | 35% (inactive) | 15% (inactive) | -1% (inactive) | 93% (active) | inactive | inactive | inactive | inactive
O=C(Cn1c(SCc2cccc(F)c2F)cc(=O)c2ccccc21)N(CCc1cnc[nH]1)Cc1ccc(-c2ccc(C(F)(F)F)cc2)cc1 | 72% (active) | 18% (inactive) | 7% (inactive) | 101% (active) | inactive | inactive | inactive | inactive
O=C1OC2(CN1CC1CCN(Cc3ccc(-n4ccnc4)cc3)C1)c1ccccc1-c1ccccc12 (stereo unspecified) | -5% (inactive) | 25% (inactive) | -2% (inactive) | 96% (active) | inactive | inactive | inactive | inactive
Cc1ccc(-c2[nH]n3c(=O)c4c(nc3c2C)CCCC4)cc1 | 87% (active) | 16% (inactive) | -1% (inactive) | 97% (active) | inactive | inactive | inactive | inactive
Cc1cccc2[nH]c(-c3ccc(-c4cccc(CNCc5cnn(-c6ccccc6)n5)c4)s3)nc12 | 58% (active) | 40% (inactive) | -1% (inactive) | 98% (active) | inactive | inactive | inactive | inactive
CCCCCCNC(=O)C1Cc2c([nH]c3ccc(Br)cc23)C2(CCN(Cc3ccccc3)CC2)N1 (stereo unspecified) | 75% (active) | 100% (active) | 6% (inactive) | 100% (active) | inactive | inactive | inactive | inactive
